aSyn UTR act: Activators via SNCA 5'UTR binding, MLPCN; alpha-synuclein 5'UTR reporter, activators screen; activity score, % (tested at 7.5 µM), hits read low; 300,000 tested, 7.1% active; in the data active = activity score below about -60%
* marks the source's active call; other numbers are inactive results. Not all results are given here.

SMILES | aSyn UTR act
Cc1ccc(C(=O)NCCc2nnc(SCC(=O)Nc3nc(-c4ccccc4)cs3)n2C)cc1 | -65*
COc1cc2c(cc1NC(=O)COC(=O)Cn1cnc3ccccc31)oc1ccccc12 | -76*
CCOC(=O)c1ccc(NC(=O)c2cc3ccccc3o2)cc1 | -152*
NNC(=O)COc1ccccc1[N+](=O)[O-] | -87*
COc1ccc(-c2noc(-c3cccc(Cl)c3)n2)cc1OC | -184*
Nc1ccccc1C(=O)Nc1nccs1 | -103*
CCOc1ccc(NCc2nnc(SCC(=O)Nc3cc(C)on3)n2-c2ccccc2OC)cc1 | -101*
Cc1ccc(NC(=O)CCOc2ccccc2)cc1 | -203*
N#C/C(=C/c1ccc(N2CCOCC2)o1)c1ccc(Br)cc1 | -284*
O=C1N/C(=C/c2ccsc2)C(=O)N1c1ccccc1 | -96*
C/C(=N\NC(=O)c1ccccc1F)c1ccc(C#N)cc1 | -64*
CCC(=O)Nc1cc2nn(-c3ccc(C)cc3)nc2cc1C | 80
COc1ccc(NC(=O)c2cc(C3CC3)on2)c(OC)c1 | -200*
N#C/C(=C\c1cccs1)C(=O)Nc1nccs1 | -75*
COc1ccc(C(=O)CC(=O)c2ccc(OC)cc2)cc1 | -71*
CCOC(=O)C1CCN(c2ncnc3c2cnn3-c2ccc(Cl)cc2)CC1 | 65
O=c1oc(-c2ccccc2)nc2sc3c(c12)CCCC3 | -103*
CCOc1ccc(C(=O)NC(Cc2ccccc2)C(=O)OC)cc1 (stereo unspecified) | -104*
c1cc2cc(-c3c(-c4ccc5c(c4)OCO5)noc3-c3ccsc3)ccc2[nH]1 | -81*
NNC(=O)c1ccc(COc2ccc3ccccc3c2)cc1 | -76*
N#CC1=C(N)Oc2ccc3ccccc3c2C1c1cccnc1 (stereo unspecified) | 54
COc1cc(CO)ccc1OCc1ccc(Cl)nc1 | -102*
COc1ccc(C(=O)OCc2csc(C)n2)c(O)c1 | -180*
Cc1cccc(NC(=O)c2cc([N+](=O)[O-])ccc2Cl)c1O | -85*
O=C(Oc1ccc2c(c1)OCO2)c1ccc(F)cc1Cl | -176*
SMILES | aSyn UTR act
CCN(CC)c1ccc(NC(=O)c2cccnc2)cc1 | -67*
N#Cc1c(/N=C/c2ccc(-c3ccccc3C(=O)O)o2)sc2c1CCCC2 | -78*
CC(C)(C)c1cc[n+](C2=C([O-])c3ccccc3C(=O)/C2=N\S(=O)(=O)c2ccccc2)cc1 | 84
C/C(CC(=O)Nc1ccccn1)=N\NC(=O)c1ccc2ccccc2c1 | -64*
COc1cc(/C=C2\CC(C(C)(C)C)C/C(=C\c3cc(OC)c(OC)c(OC)c3)C2=O)cc(OC)c1OC (stereo unspecified) | 80
Cc1cccc(NC(=O)Nc2cccc(C#N)c2)n1 | -170*
Nc1ccc2nc(SCC(=O)Nc3ccc(N4CCOCC4)c(Cl)c3)sc2c1 | -174*
CSc1ccccc1OCc1cc(C(=O)N2CCSCC2)no1 | -113*
c1ccc(-c2noc(CC3CCCCC3)n2)cc1 | -169*
O=[N+]([O-])c1ccc(C(O)CSC(=S)N2CCCCC2)cc1 (stereo unspecified) | -181*
Cc1cc(/C=C2/NC(=O)N(c3ccccc3)C2=O)c(C)n1C(C)C | -64*
Cc1ccc(C(=O)Nc2cc(Cl)ccc2OC(=O)c2ccc(C)cc2)cc1 | -227*
Cc1ccc2c(C)c(C(=O)N(C)C(C)c3ccon3)oc2c1C (stereo unspecified) | -149*
O=C(c1ccc(Cl)s1)N1CCc2ccccc21 | -195*
COc1ccc(-c2nc3ccc([N+](=O)[O-])cc3[nH]2)cc1 | -63*
O=C(Cc1ccccc1)c1ccc(Cl)cc1 | -73*
O=C(c1ccccn1)c1cc2ccccc2n1S(=O)(=O)c1ccccc1 | -91*
Cc1cc(OCC(=O)NC(C)(C)C)ccc1Cl | -93*
NC(=O)c1ccsc1NC(=O)c1coc2ccccc2c1=O | -156*
Cc1ccccc1SCCNC(=O)CCc1ccccc1 | -64*
CCc1cc(C=C(Cl)Cl)oc(=O)c1C | -117*
CC(=O)/C(=N/Nc1ccc(Br)cc1)N1CCCc2ccccc21 | 61
C/C(=N\NC(=O)c1cc(C)[nH]n1)c1ccc(-c2ccccc2)cc1 | -78*
CCCSc1nsc(NC(=O)CCC)n1 | -142*
Nc1nnc(CC(=O)N/N=C/c2cccc(OCCOc3ccccc3)c2)s1 | -120*
SMILES | aSyn UTR act
Cc1ccc(C(=O)Nc2nnn(C)n2)cc1 | -76*
C/C(=N/NC(=O)c1cccs1)c1ccco1 | -100*
Cc1ccc(-c2nc(-c3ccccc3)no2)cc1 | 57
Cc1cccc(N2C(=O)c3cccc4c(N5CCCCC5)c([N+](=O)[O-])cc(c34)C2=O)c1C | 62
COc1ccc(N2CCN(C(=O)c3ccc4nc(N5CCCCC5)sc4c3)CC2)cc1 | -192*
c1coc(-c2nnc(-c3cccs3)o2)c1 | -99*
Cc1cc(=O)oc2cc(Nc3ccccc3)ccc12 | -90*
Cc1ccc(-c2cc(C(=O)N/N=C/c3c(C)nn(C)c3C)c3ccccc3n2)cc1C | -73*
N#C/C(=C\c1ccc(OC(=O)c2ccc(Cl)s2)cc1)c1nc2ccccc2[nH]1 | -287*
O=C(NCCc1ccccc1)c1ccncc1 | -146*
CCOc1ccc(NC(=O)c2ccc(CC)s2)c([N+](=O)[O-])c1 | -168*
O=C(Nc1ccnc(=O)[nH]1)c1sc2ccccc2c1Cl | -111*
COc1ccc2cc(-c3ccon3)ccc2c1 | -172*
S=C(N/N=C/c1ccc(Cl)cc1)N1CCOCC1 | -69*
CC(=O)Oc1oc(-c2ccccc2)nc1/C=N/c1ccccn1 | -72*
CN(C)/C=N/c1c(C#N)cnn1-c1nc2ccccc2s1 | -96*
Cc1cccc(Nc2nc(-c3ccccc3)c(C(=O)Nc3cccnc3)s2)c1 | -143*
O=C(COc1ccc(Cl)cc1Cl)Nc1ccccc1F | -175*
COc1cc(CNC(=O)c2cccc(COc3ccc(Cl)cc3)c2)cc(OC)c1 | -77*
O=C(O)c1cc(S(=O)(=O)Nc2ccc3c(c2)OCCO3)c(Cl)cc1Cl | -82*
COc1cc2c(c(OC)c1OC)-c1ccc(N(C)CC(OC)OC)c(=O)cc1[C@@H](NC(C)=O)CC2 | 84
CN(C)CCN(C(=O)c1ccc2ccccc2c1)c1nc2cc3c(cc2s1)OCCO3 | -74*
Cc1ccc(N=Nc2cc(C)ccc2O)c(C)c1 | -215*
Clc1ccc(OCc2nc(-c3ccncc3)no2)cc1 | -126*
Cc1ccc(-c2cc3nc(C)cc(C)n3n2)cc1 | -109*
SMILES | aSyn UTR act
O=C(/C=C/c1cccc([N+](=O)[O-])c1)c1cccs1 | -77*
COc1ccccc1/C=N/NC(=O)c1nnn(-c2nonc2N)c1-c1cccs1 | -80*
Nc1c(C(=O)Nc2ccc3c(c2)OCCO3)nnn1CCc1ccccc1 | -126*
Cc1ccc(C(C)C)c(OCc2ccc(C(=O)N/N=C/c3cccc(O)c3O)cc2)c1 | 108
Nc1nc(-c2cc3ccccc3o2)cs1 | -132*
Cc1cc(C(=O)N/N=C/c2cccs2)n[nH]1 | -83*
CS(=O)c1nc(-c2ccc(Br)cc2)cc(-c2ccccc2)c1C#N (stereo unspecified) | 120
c1cncc(-c2nc3ccccc3[nH]2)c1 | -88*
O=[N+]([O-])c1cc(-c2ccc(C(=S)N3CCOCC3)o2)ccc1Cl | -72*
Cc1ccc2nc(N/C(=N/S(=O)(=O)c3ccc(F)cc3F)c3ccccc3)sc2c1 | -108*
O=C(Nc1cc(Br)ccc1O)c1cc(-c2ccc3c(c2)OCO3)on1 | -108*

Assay outcomes: PubChem, Broad Institute
